Source: PubChem BioAssay AID1117319 (Southern Research Institute, 2015)
Where “and” joins values, the source holds several entries; their conditions need not be identical. Identical values can stand only once. Among all 260,000 compounds or so, about 1,500 (0.58%) were called active. Inconclusive results (about 5%) are left out.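 How the source made its calls: active means inhibition above a set limit at one or more doses, reproduced on every date tested; inconclusive means results disagree between test dates, or hit never tested in dose response; inactive means the rest.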 Only a sample is shown. Results with a measured potency or affinity are listed apart.

target: Virion infectivity factor (Human immunodeficiency virus type 1 group M subtype B (isolate BH10)) + Virion infectivity factor (Human immunodeficiency virus type 1 group M subtype B (isolate BRU/LAI)) + Virion infectivity factor (Human immunodeficiency virus type 1 group M subtype B (isolate PCV12)) + Virion infectivity factor (Human immunodeficiency virus type 1 group M subtype B (isolate HXB2)) + DNA dC->dU-editing enzyme APOBEC-3G (Homo sapiens) (UniProt P69720+P69721+P69722+P69723+Q9HC16); assay: HIV-1 Vif–A3G interaction blockers – biochemical, TR-FRET, GST-Vif 1-94, biotin-A3G peptide, dose response retest, primary screen (AID 1117319); conditions: TR-FRET GST-Vif / biotin-A3G peptide binding; stronger effect = higher value;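 further: Vif residues 1-94 fused to GST binding biotinylated APOBEC3G peptide 110-148; 0% = full assay without inhibitor and 100% = GST in place of GST-Vif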

inhibition, inactive:
COc1ccc2c(c1)O[C@H](c1ccc3c(c1)OCO3)[C@@H](OC(=O)N[C@H]1CCCc3ccccc31)C2=O 4.66%
COC(=O)[C@@H](NC(=O)O[C@H]1C(=O)c2ccc(OC)cc2O[C@@H]1c1ccc2c(c1)OCO2)C(C)C 12.9%
CC(OC(=O)CCc1nc2ccccc2[nH]c1=O)C(=O)c1ccccc1 (stereo not drawn) 6.75%
COC(=O)c1ccc2c(=O)[nH]c(CN3c4ccccc4CC3C)nc2c1 (stereo not drawn) 8.14%
CC1Cc2ccccc2N1Cc1nc2cc(Cl)ccc2c(=O)[nH]1 (stereo not drawn) 7.91%
O=C(Cn1cnc2ccccc21)NCCCN1CCOCC1 -5.55%
O=C(NNS(=O)(=O)c1ccccc1[N+](=O)[O-])c1ccc(F)cc1 -0.91%
O=C1NC(=O)/C(=C/c2ccc(N3CCOCC3)o2)N1 12.2%
O=C1NC(=O)/C(=C\c2ccc(Sc3ccc(Cl)cc3)o2)N1 21.1%
Cc1nnc(SCC(=O)NNC(=O)c2ccco2)n1-c1ccccc1 6.15%
Cc1cccc(N2CC(C(=O)Nc3ccccc3N3CCOCC3)CC2=O)c1C (stereo not drawn) -2.77%
CCn1c(SCC(=O)Nc2cc(C)on2)nnc1-c1ccccc1 -1.57%
CCCCn1c(SCC(=O)Nc2cc(C)on2)nnc1-c1cccnc1 -3.02%
CCc1nc(SCC(=O)c2ccccc2)c2c(=O)n(C)c(=O)n(C)c2n1 -11.9%
CC1(c2ccc([N+](=O)[O-])cc2)NC(=O)N(CC(=O)Nc2cccnc2Cl)C1=O (stereo not drawn) -4.51%
CC1=CC(C)(C)N2C(=O)C3(C(C#N)=C(N)Oc4cc(O)ccc43)c3cccc1c32 (stereo not drawn) 4.05%
COc1cc(N=C2C(=O)N3c4c(cccc42)C(C)=CC3(C)C)cc(OC)c1 -3.94%
CN(C)c1oc(-c2ccco2)nc1S(=O)(=O)c1ccc(Br)cc1 10.3%
CC(C)CNC(=O)c1coc(=O)c(Br)c1 12.1%
COc1ccccc1NC(=O)c1coc(=O)c(Br)c1 13.2%
O=C(NCCc1ccc(F)cc1)c1coc(=O)c(Br)c1 -6.83%
O=C(Nc1ccc(Br)cn1)c1ccc2ccccc2c1 -12.4%
Cc1cc(NC(=O)c2coc(=O)c(Br)c2)ccc1C(C)C 10.6%
O=C(Nc1ccc(Br)cn1)c1cccc(C(=O)Nc2ccc(Br)cn2)c1 -16%
CCCN(CC(=O)Nc1ccccc1OC)C(=O)c1ccc2[nH]c3c(c2c1)CC(C)CC3 (stereo not drawn) 2.48%
C[C@@H]1NC(=O)[C@H](CC(N)=O)NC(=O)c2cc([N+](=O)[O-])cc(I)c2OCC[C@@H](C(=O)NC(CC(=O)O)C(N)=O)NC1=O (stereo partly drawn) 10.6%
Cc1csc(SC(C)C(=O)Nc2ccccc2C)n1 (stereo not drawn) -12.6%
Cc1ccc(C2=NC(C)(C)N=C2SCC(=O)Nc2ccc(Cl)cc2)cc1 2.26%
O=C(NC(=S)Nc1cc(-c2nc3ccccc3[nH]2)ccc1Cl)c1ccc2c(c1)OCO2 6.14%
C[C@H]1CN([C@@H](C)CO)C(=O)CCCn2nncc2CO[C@@H]1CN(C)Cc1ccc(Cl)c(Cl)c1 -0.91%
CCN(CC)c1ccc(/C=N/NS(=O)(=O)c2ccc(CNC(C)=O)cc2)cc1 -3.65%
COc1cccc(OCc2cc(/C=N/NC(=O)c3ccn[nH]3)ccc2OC)c1 0.65%
COC(=O)C1=C(N)N(c2ccc(F)cc2)C2=C(C(=O)CCC2)C1c1ccc2c(c1)OCO2 (stereo not drawn) -32.1%
Cn1c(SCCOc2ccc(F)cc2)nnc1-c1ccncc1 -1.32%
Cn1c(SCCOc2ccc(Cl)cc2)nnc1-c1ccncc1 3.6%
CCOc1ccc(C(=O)NCC2CCCO2)cc1OCC (stereo not drawn) 1.97%
CCOc1ccccc1NC(=S)NCC1CCCO1 (stereo not drawn) -2.09%
CC(=O)c1c(C)[nH]c(C(=O)NCc2ccc(F)cc2)c1C -3.52%
NC(=O)NC(=O)COC(=O)c1ccc(Cl)c(S(=O)(=O)N(Cc2ccccc2)c2ccc(Cl)cc2)c1 -3.29%
Cc1cccc(Nc2nc(-c3cccs3)cs2)n1 8.51%
O=C(O)c1ccc2c(c1Nc1ccccc1)C(=O)c1ccccc1C2=O -2.59%
CCNc1c(C(=O)O)ccc2c1C(=O)c1ccccc1C2=O 32.2%
COc1ccc(C(=O)NC2CC2)cc1OC1CCN(Cc2ccccc2F)CC1 -1.16%
Nc1nnnn1/N=C/c1cccc(O)c1 9.19%
O=C(CSc1nc(O)c(C2CCCCC2)c(=O)[nH]1)NCC1CCCO1 (stereo not drawn) 14.4%
Cc1ccc(CNC(=O)C2CC(=O)N(c3ccc(OCC(=O)N4CCCC4)cc3)C2)cc1 (stereo not drawn) -0.42%
O=C(c1ccc(Cl)cc1)c1cnc(-c2ccccc2)s1 -2.61%
O=C1OC(c2ccc(F)cc2)=C/C1=C\c1ccc(O)cc1 -0.55%
Cc1ccc(C=C2C=C(c3ccccc3)OC2=O)cc1 6.6%
C=CCN(C(=O)Nc1ccc(OC)cc1)c1nnc(-c2ccncc2)s1 -4.12%
CC(=O)Nc1cc(C)nn1-c1nc2ccccc2s1 -19.4%
Cc1cc(NC(=O)CCl)n(-c2nc3ccccc3s2)n1 -1.34%
O=C1CSC(c2ccc(Cl)cc2)N1c1cccnc1 (stereo not drawn) 3.17%
CCOC(=O)C1CCCN(c2ncnc3c2cnn3-c2ccc(OC)cc2)C1 (stereo not drawn) -2.45%
CCOC(=O)C1CCN(c2ncnc3c2cnn3-c2ccc(Cl)cc2)CC1 -26.4%
O=C(CSc1ccc(Cl)cc1)NNC(=O)c1ccco1 2.28%
O=C(CCSc1ccc(Cl)cc1)c1ccco1 2.25%
COc1ccc(NS(=O)(=O)c2cccc(Cl)c2)cc1S(=O)(=O)N1CCCCC1 2.26%
COc1ccc(NS(=O)(=O)c2cc(Cl)ccc2Cl)cc1S(=O)(=O)N1CCCCC1 10.3%
Nc1nc(Cn2nnc(-c3ccccc3F)n2)nc(N2CCOCC2)n1 -5.97%
COc1ccc(N=CC2=C(O)CCCC2=O)cc1 72.2%
CC1(C)CC(=O)C(C=Nc2ccc(O)cc2)=C(O)C1 21.5%
COC(=O)c1cccc(COC(=O)c2ccc(N(C)C)cc2)c1 -1.93%
CC1CCCCN1C(=O)CSc1nc2ccccc2[nH]1 (stereo not drawn) -5.81%
Cc1cccc(N/N=C/c2ccncc2)c1 4.59%
CCN(CC)S(=O)(=O)c1cccc(C(=O)N/N=C/c2cc(OC)c(O)c(OC)c2)c1 1.27%
Cc1cccc(N/N=C/c2ccccc2O)c1 0.12%
CCn1c(C)nc2cc(C(=O)N/N=C/c3ccccc3C)ccc21 -5.98%
CCOc1ccccc1/C=N/NC(=O)c1cccc(S(=O)(=O)N(CC)CC)c1 -6.17%
CCn1c(C)nc2cc(C(=O)N/N=C/c3ccccc3)ccc21 4.16%
COc1ccc(O)c(/C=N/NC(=S)Nc2cccc(S(=O)(=O)N(C)C)c2)c1 12.6%
CN(C)S(=O)(=O)c1cccc(NC(=S)N/N=C/c2cc(Br)ccc2O)c1 9.46%
CS/C(=N\S(=O)(=O)c1ccc(N)cc1)NS(=O)(=O)c1cccs1 4.67%
O=C(Nc1nnc(CCc2ccccc2)s1)c1ccco1 -2.33%
CSc1nnc(-c2cccc(C)c2)n1N -5.45%
CCOCCCn1c(=NC(=O)c2ccco2)c(C(=O)OCC)cc2c(=O)n3cccc(C)c3nc21 8.51%
O=C(NCc1ccccc1)C1=C[C@H](C2CC2)C[C@H](OCCCCO)O1 -0.51%
CC1=C(C(=O)OCC2CCCO2)C(c2ccc(O)cc2)NC(=O)N1 (stereo not drawn) 10.8%
CCN(C(=O)c1cc2ccccc2o1)C12CC3CC(CC(C3)C1)C2 -6.34%
CN(C)c1ccc(/C=C(/NC(=O)c2ccccc2)C(=O)N/N=C/c2ccc([N+](=O)[O-])c(O)c2)cc1 15.2% and -3.76%
O=C(N/N=C/c1ccc(Br)o1)/C(=C/c1ccc([N+](=O)[O-])cc1)NC(=O)c1ccccc1 12.1%
Cc1cc(=O)oc2cc(OCC(=O)OCC(=O)Nc3ccc4ccccc4c3)ccc12 -10.1%
Cn1nnnc1SCC(=O)N1c2ccccc2CCc2ccccc21 3.78%
CC(C)(Oc1ccc(-c2ccco2)cc1)C(=O)O 3.13%
O=C(O)c1sc(C(=O)O)c(-c2ccccc2)c1-c1ccccc1 2.28%
O=S(=O)(c1ccccc1)N1N=C(c2ccc(Cl)cc2)CC1c1ccco1 (stereo not drawn) 4.42%
O=C(/C=C/c1ccccc1)Nn1cnnc1 -6.05%
NC(=O)Cc1ccc(C(=O)c2ccc(F)cc2)s1 -4.28%
Cc1ccccc1OCCC(=O)OCC(=O)NCCc1ccc(S(N)(=O)=O)cc1 -1.77%
CCOc1ccccc1C(=O)NCC(=O)NCCc1ccc(S(N)(=O)=O)cc1 0.59%
COc1ccccc1C(=O)Nc1cccc(NC(C)=O)c1 12.4%
Cc1ccc(S(=O)(=O)N(C(=O)c2ccncc2)c2ccc3oc4c(c3c2)CCCC4)cc1[N+](=O)[O-] -4.21%
Oc1ccc2oc3c(c2c1C=NCc1ccncc1)CCCC3 24.2%
